# From PubChem BioAssay
# Many of the other results were omitted from the sample, so hits are more common in it than they were.
# Pf Dd2 growth – inhibitors of Plasmodium falciparum Dd2 growth; P. falciparum Dd2 growth, SYBR Green, 72 h; Potency, µM (top dose mostly 28.9 µM), for the others: top-dose activity, negative = inhibition, hits mostly inhibitors; actives 4.3% (n = 120,000); AID 1347417; active means well fitted inhibition curve with a large enough effect;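 further: plate controls were DMSO vehicle for no effect and reference drug for full effect; nearly all actives have a fitted effect of over 65% in size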
#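 Readout: SYBR Green fluorescence, 485 nm excitation, 535 nm emission, after ~16 h lysis at 37C. Before that, Dd2-infected red cells (2.5% hematocrit) grew 72 h with compound, 29 uM top final concentration.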
# Numbers without * were called inactive; i = inactive; ! = not confirmed by another sample; [ ] = another dose, or the depositor's remark. Potency means the concentration at half of the fitted maximal effect.
SMILES,Pf Dd2 growth
Cc1ccc2nc(-c3cccc(NC(=O)CSc4ccc(Cl)cc4)c3)oc2c1,11µM*
CCCN1C(CC(C)C)=NS(=O)(=O)c2cc(NC(=O)c3cccs3)ccc21,0.11µM*
CC(C)N1CC[C@@H]2[C@H]1C(=O)NC[C@H](CCC(=O)N1CCN(c3ccccn3)CC1)N2C,15%[44.1 µM]
COc1ccc(-c2cc(C[C@@H]3CC[C@H](O)[C@@H](CNC(=O)C(C)(C)C)O3)no2)cc1,i
COc1cccc(NC(=O)N2CCCC(Cn3c(C)nc4cccnc43)C2)c1 (configuration not stated),i
CCC(=O)Nc1ccc2nc(SCCOc3cccc(C)c3)sc2c1,i
COc1ccc(CC(=O)N[C@H]2[C@H](O)[C@H](O)C[C@@H]2c2ccc(OC)cc2)cc1,-20%[44.1 µM]
CNC(=O)[C@@H](C1CCCCC1)N1CCC[C@H]1C(=O)N(C)CCN(C)C,-2%[44.1 µM]
O=C1CCC2(CCN(c3nc4ccccc4s3)CC2)CN1Cc1cccnc1,-23%
Cc1cccc(-n2ncc(C(=O)NCc3ccco3)c2C2CCN(C(=O)OC(C)(C)C)CC2)c1,11µM*
CCC1c2nccn2CCCN1C(=O)Cn1c(=O)oc2ccccc21 (configuration not stated),13µM*
CCn1cc(C(=O)NCCc2ccccc2)c(=O)c2cc(S(=O)(=O)N3CCOCC3)ccc21,-7%
O=C(NCc1ccccc1)C1CCN(C(=O)c2cnn(-c3ccccc3)c2-n2cccc2)CC1,-15%
O=C(c1ccn[nH]1)N1CCC(c2noc(COc3ccc(F)cc3)n2)CC1,-23%
CNC(=O)N1C[C@@H](CN(C)C)[C@H](NC(=O)c2ccc(C(F)(F)F)cc2)C1,39%
O=C(Cc1cccc(F)c1)N1C[C@@H](CO)[C@H](c2nc(C3CC3)no2)C1,20%
O=C(NCc1ccccc1)c1ccc2oc(=O)n(Cc3ccccc3)c2c1,0%
CCOC(=O)CSc1nc2c([nH]c3ccccc32)c(=O)n1-c1ccc(OC)cc1,-3%
Cc1cc(C)nc(-n2nc(C)c3c2N(Cc2ccccc2C)C(=O)CC3c2ccc(Cl)cc2)n1 (configuration not stated),8.9µM*
CCOc1ccc(C(=O)N2CCC3(CC2)N=C(c2ccc(C)cc2)NO3)cc1,-4%
Cn1c(=O)n([C@H]2CCCN(C(=O)C3CCC3)C2)c2ncccc21,-14%
O=C(CN1CC2CC(C1)[C@H]1CCCC(=O)N1C2)NCCCN1CCCC1 (some centres not stated),-11%
CCN1C(=O)Cc2ccccc2C1C(=O)NCc1ccccc1Br (configuration not stated),-7%
COc1ccc(-c2ccc3c(c2)C(=O)N2CC[C@H](NC(=O)c4cccs4)[C@H]2C(=O)N3)cc1,-1%
Cc1ccsc1CN1CCc2nc(N3CCN(C)CC3)[nH]c(=O)c2CC1,i[5.79 µM]
SMILES,Pf Dd2 growth
Cc1nn(C(=O)c2cccc([N+](=O)[O-])c2C)c(C)c1S(=O)(=O)N1CCCCCC1,-9%
CCNC(=O)N1CCCC(Cc2noc(-c3ccccn3)n2)C1 (configuration not stated),-14%
CC(c1cccs1)N(C)C(=O)Cc1cccc(Cl)c1 (configuration not stated),i
CN1C(=O)CC[C@]2(C(=O)NCc3ccccc3F)CCCC[C@@H]12,-15%
Cc1ccc(-c2cccc(CN3CCCC(c4nc5ccc(F)cc5c(=O)[nH]4)C3)c2)c(C)c1 (configuration not stated),13µM*!
COc1ccc(C(=O)N2CCC(CC(=O)NC3CC3)C2)cc1 (configuration not stated),23%
CC(C)C(=O)N1CCC(C(NC(=O)c2ccccc2Cl)C(=O)N2CCCCC2)CC1 (configuration not stated),i
Oc1ccc(-c2nc(C3CC3)nc3c2CCN(Cc2ccc(OC(F)(F)F)cc2)CC3)cc1,-2%
Cn1c(=O)c2c(c3ccccc31)OC(=O)CC2c1cccc(Cl)c1 (configuration not stated),23%
Cc1ccc(-c2c(CN3CCN(c4cc(C)ccc4C)CC3)csc2C)cc1,10µM*
O=S1(=O)CCC(n2nc(-c3ccncc3)nc2CCCn2cccn2)C1 (configuration not stated),-6%
CCOC(=O)[C@H]1C[C@@H]2NCCCCCCNC(=O)[C@@H]2C1,i
